p53 reactivation: re-activators of mutant p53; H1299 p53-A138V BP100-luciferase reporter, luminescence, 24 h; Potency, µM (highest dose often 92.2 µM), usual class: activators; 320,000 tested, 0.063% active; also: nearly all actives have a fitted effect of over 45% in size
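p53-null H1299 cells stably carrying temperature-sensitive p53-A138V and a BP100-luciferase reporter were pinned with compounds (4-point, 1:5 series) and held 24 hrs at 37 deg C. Luminescence was read 10 min after detection reagent.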
Gal4-VP16 FLuc: counter-screen for ROR gamma inhibitors: Gal4-VP16 reporter; Drosophila S2 Gal4-VP16 UAS-luciferase, luminescence, 20 h; Potency, µM (titrated, usually from 53.6 µM), actives largely listed as inhibitors; 310,000 tested, 3.5% active;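 also: Gal4-VP16 expression switched on by copper sulfate through the metallothionein promoter; nearly all actives have a fitted effect of over 50% in size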
BRCA1 expr up: BRCA1 expression activation | MCF7-BRCA1-FFLuc reporter, luminescence, 48 h; response scale: scaled: vehicle 0%, 10 µM genistein 100% | Potency, µM (top dose mostly 46.1 µM), most hits filed as activators | 380,000 tested, 1.1% active | AID 624202; also: nearly all actives have a fitted effect of over 80% in size
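Using MCF7 cells harboring a BRCA1 firefly luciferase reporter, plated 2 h before compound pinning, the screen measured luminescence after 48 h incubation. Responses were normalized to DMSO and 10 microM genistein, then fitted for concentration-effect.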
Giardia killer: Giardia lamblia killing | 340,000 tested, 0.15% active | activity change, % at 7.66 µM, hits read low | Giardia lamblia trophozoite viability | AID 540267; in the data active = activity change below about -80%; inconclusive = between about -30% and that limit;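 also: parasites exposed to compound for two days anaerobically before the ATP read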
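Viability, read as ATP luminescence: trophozoites at 100 cells/well, compound added, 48 hrs anaerobic at 37 deg C, then 15-30 min room-temperature development before reading.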
ELG1 repair inh: blocks ELG1-dependent DNA repair in HEK293T cells | HEK293T ELG1-luciferase reporter, luminescence, 16 h; DNA damage induced by 5-fluorouridine | Potency, µM (top dose mostly 46.1 µM), actives largely listed as inhibitors | 330,000 tested, 2.3% active; also: nearly all actives have a fitted effect of over 55% in size
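Step one: seed 2,000 cells per well. Step two: pin-transfer compound or DMSO alongside 5-fluorouridine. Step three: incubate 16 hr, 37 °C, 5% CO2. Step four: add ONE-Glo, wait 30 min, read luminescence.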
RORg inh: inhibitors of mouse ROR gamma transcriptional activity; Potency, µM (doses to about 53.6 µM), usual class: inhibitors; Drosophila S2 Gal4-RORgamma UAS-luciferase reporter, 20 h; AID 2551; 310,000 tested, 5.4% active; also: nearly all actives have a fitted effect of over 60% in size
Target sequence (P51450 whole entry, looked up, the tested form may be a part): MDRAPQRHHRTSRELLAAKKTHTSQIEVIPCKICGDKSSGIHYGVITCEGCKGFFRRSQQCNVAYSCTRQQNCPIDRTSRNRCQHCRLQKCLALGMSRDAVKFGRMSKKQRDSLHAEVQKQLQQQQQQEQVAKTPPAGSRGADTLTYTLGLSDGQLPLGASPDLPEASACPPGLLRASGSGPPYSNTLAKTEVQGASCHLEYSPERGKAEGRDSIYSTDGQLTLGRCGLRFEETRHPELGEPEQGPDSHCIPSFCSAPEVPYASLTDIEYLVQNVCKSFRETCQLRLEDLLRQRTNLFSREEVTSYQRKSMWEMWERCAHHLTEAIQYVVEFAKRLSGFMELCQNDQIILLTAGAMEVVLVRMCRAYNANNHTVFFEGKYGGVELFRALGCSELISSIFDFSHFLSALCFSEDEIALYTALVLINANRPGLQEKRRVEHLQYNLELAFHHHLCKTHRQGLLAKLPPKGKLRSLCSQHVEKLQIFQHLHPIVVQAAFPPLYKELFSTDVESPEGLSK
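Schneider cells (Drosophila), stable Gal4 DBD–ROR gamma + UAS-luc; 1 hr cmpd preincubation; Cu2+ induction 700 uM final; 20 hr ambient; luminescence.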
Large screens that a line does not name were inactive. In the library only some 7.6% were active in any assay of this set; here they are far more common. Unless noted, calls follow the shape of the dose curve; as a rule, active = well fitted curve in the direction sought with a large enough effect; inconclusive = small, poorly fitted or top-dose-only effect, or another doubt; inactive = no such curve, though single readings can be large; an effect the other way counts as inactive or inconclusive.

Cc1cc(=O)n2[nH]c(C)c(-c3ccc(Cl)cc3)c2n1	Gal4-VP16 FLuc 16µM, ELG1 repair inh inconclusive, RORg inh 7.1µM
O=C(Nc1nccs1)c1ccc(Br)c(S(=O)(=O)N2CCOCC2)c1	Gal4-VP16 FLuc inconclusive, ELG1 repair inh 21µM, RORg inh 13µM
Brc1cccc(CNc2nc3ccccc3n2CCN2CCCCC2)c1	ELG1 repair inh inconclusive, RORg inh 4.5µM
CC(=O)c1c(COC(=O)c2ccncc2)nc2ccccc2[n+]1[O-]	p53 reactivation inconclusive, Gal4-VP16 FLuc inconclusive, RORg inh 11.2µM
c1ccc(-c2noc(C3CCCCC3)n2)nc1	p53 reactivation inconclusive, BRCA1 expr up inconclusive, ELG1 repair inh inconclusive, RORg inh 3.5µM
NC(=S)NNc1cc(Cl)cc(Cl)c1	Gal4-VP16 FLuc 3.98µM, RORg inh 2.24µM
Cc1ccc(-c2cnc3cc(C)nn3c2)cc1	Gal4-VP16 FLuc 13µM, Giardia killer inconclusive, ELG1 repair inh inconclusive, RORg inh 11µM
Cc1cccc(NC(=S)NNC(=O)c2csc3c2CCCC3)c1	ELG1 repair inh inconclusive, RORg inh inconclusive
CCCCC(=O)Nc1cccc(-c2cn3ccccc3n2)c1	BRCA1 expr up inconclusive, ELG1 repair inh inconclusive
COc1cc(/C=N/NC(=O)C2C3CCCCC32C)cc(Br)c1O (stereo not drawn)	Gal4-VP16 FLuc 5µM, RORg inh 7.1µM
COCCCNC(=S)NNC(=O)c1cc(-c2cccnc2)nc2ccccc12	none
O=c1nc(N/N=C/c2ccccn2)cn[nH]1	ELG1 repair inh inconclusive, RORg inh inconclusive
Cc1ccc(S(=O)(=O)N2CCN(c3ncnc4sccc34)CC2)cc1	Gal4-VP16 FLuc 5µM, ELG1 repair inh 9.2µM, RORg inh inconclusive
Cc1ccc(/C=N/n2c(COc3ccccc3)n[nH]c2=S)s1	none
COc1ccc(N2CCN(C(=O)Cn3ncc4c3-c3cc(C)ccc3OC4)CC2)cc1	none (no result: p53 reactivation, Gal4-VP16 FLuc, Giardia killer, ELG1 repair inh, RORg inh)
N#C/C(=C\c1c[nH]c2ccccc12)C(=O)Nc1ncc(Cc2ccc(Cl)cc2Cl)s1	Gal4-VP16 FLuc 2.2µM, ELG1 repair inh inconclusive, RORg inh 1.4µM
CC(C)NC(=O)N(C)C[C@H]1Oc2ccc(NC(=O)C3CCCCC3)cc2C(=O)N([C@H](C)CO)C[C@@H]1C	Giardia killer inconclusive, ELG1 repair inh inconclusive (no result: Gal4-VP16 FLuc, RORg inh)
COCCCN1C(=O)C2C(C(=O)Nc3cc(C)cc(C)c3)C3C=CC2(O3)C1C(=O)NC1CCCCC1 (stereo not drawn)	none
N#Cc1c(NC(=O)CSc2ncn[nH]2)sc2c1CCCCC2	Gal4-VP16 FLuc 0.159µM, ELG1 repair inh inconclusive, RORg inh 0.398µM
Cc1nn2c(NCc3ccccn3)cc(C(C)C)nc2c1-c1ccccc1	Gal4-VP16 FLuc 0.631µM, ELG1 repair inh inconclusive, RORg inh 0.0891µM
Cc1cccc(OCc2nnc(SCC(=O)N3c4ccccc4CC3C)n2C)c1C (stereo not drawn)	Gal4-VP16 FLuc 14µM, ELG1 repair inh inconclusive, RORg inh inconclusive
Cc1ccc(C(=O)OCC(=O)Nc2ccc(N3CCOCC3)cc2)cc1	none (no result: Gal4-VP16 FLuc, RORg inh)
Cc1cc(C)n(-c2nc3ccccc3c(=O)n2OCC(=O)Nc2c(C)cccc2C)n1	Gal4-VP16 FLuc inconclusive, RORg inh 11µM
COc1ccc(/C=C/CN2CCC(n3nccc3NC(=O)C3CC3)CC2)cc1	ELG1 repair inh inconclusive
O=C(CCc1ccccc1)Nc1nnc(-c2ccc3c(c2)OCCO3)o1	Gal4-VP16 FLuc inconclusive, RORg inh 6.3µM
COc1ccc(NC(=O)C[C@H]2C(=O)N(c3ccccc3)C[C@@H]2CSC)cc1	none (no result: p53 reactivation, Gal4-VP16 FLuc, Giardia killer, ELG1 repair inh, RORg inh)
N#Cc1cc2c(nc1SCC(=O)Nc1sc3c(c1C#N)CCC3)CCCC2	none
O=C(NN1C(=O)CSC1=S)C(=O)NN1C(=O)CSC1=S	ELG1 repair inh inconclusive
C/C(=N\NC(=O)c1nnn(-c2nonc2N)c1-c1ccccc1)c1ccccc1O	Gal4-VP16 FLuc 6.3µM, ELG1 repair inh 1.8µM, RORg inh 1.8µM
CC(C)(C)[Si](C)(C)c1c2c(nc3ccc(OCc4ccccc4)cc13)-c1cccc(=O)n1C2	none (no result: p53 reactivation, BRCA1 expr up, Giardia killer, ELG1 repair inh)
CCN(CC(=O)Nc1cccc(Br)c1)Cc1nc2ccccc2c(=O)[nH]1	Gal4-VP16 FLuc 7.08µM, RORg inh 3.98µM
COc1ccc(-c2n[nH]c(=S)n2-c2ccc(C)cc2)cc1OC	Gal4-VP16 FLuc inconclusive, RORg inh 16µM
CC1CCCC(C)N1C(=O)c1ccc(S(=O)(=O)NCc2ccco2)cc1 (stereo not drawn)	ELG1 repair inh 12µM, RORg inh inconclusive
CCOCCCNC(=O)c1cc2c(-c3ccc(Cl)cc3)nn(C)c2s1	ELG1 repair inh 20.6µM
Cc1ccc(C2Oc3ccccc3C3=C2C(c2cccs2)n2ncnc2N3)cc1 (stereo not drawn)	Gal4-VP16 FLuc inconclusive, RORg inh 11µM
COc1ccc(-c2nc(C(N)=O)c3c(n2)n(-c2ccccc2OC)c(=O)n3C)c(OC)c1	none (no result: p53 reactivation, Gal4-VP16 FLuc, Giardia killer, ELG1 repair inh, RORg inh)
Cn1c(N2CCOCC2)c(/C=N/OC(=O)c2cccnc2Cl)c2ccccc21	ELG1 repair inh inconclusive
COc1ccc(CCNC(=O)C(=O)NCC2OCCN2S(=O)(=O)c2ccc(C)cc2)cc1 (stereo not drawn)	RORg inh inconclusive (no result: p53 reactivation)
O=C(CCc1nc2ccccc2c(=O)[nH]1)Nc1cc(C(F)(F)F)ccc1N1CCCC1	none (no result: Gal4-VP16 FLuc, RORg inh)
O=C(N/N=C/c1cccc(Oc2ccccc2)c1)c1cccc(Br)c1	Gal4-VP16 FLuc inconclusive, ELG1 repair inh inconclusive, RORg inh 10µM
Cc1[nH]c2ccccc2c1C(c1ccccn1)N1CCCC1 (stereo not drawn)	none
O=C(CN1C(=O)c2ccccc2S1(=O)=O)c1ccccc1F	Gal4-VP16 FLuc inconclusive, ELG1 repair inh inconclusive, RORg inh inconclusive
Nc1nnnn1/N=C/C(Br)=C/c1ccccc1	Gal4-VP16 FLuc inconclusive, ELG1 repair inh inconclusive, RORg inh 3.2µM
COc1ccc(OC2(C)CCN(Cc3ccccc3OC(F)F)C2)cc1 (stereo not drawn)	none (no result: p53 reactivation, Gal4-VP16 FLuc, Giardia killer, ELG1 repair inh, RORg inh)
CCOC(=O)C1CCCN(S(=O)(=O)c2ccc3c(c2)CC(C)N3C(=O)C2CC2)C1 (stereo not drawn)	none
Cc1cccc2sc(NNC(=O)c3cc(=O)c4ccccc4o3)nc12	Gal4-VP16 FLuc inconclusive, ELG1 repair inh inconclusive, RORg inh 3.98µM
O=C(CCN1C(=O)C2C3C=CC(C3)C2C1=O)N1CCN(c2ccccn2)CC1 (stereo not drawn)	none
O=C(NCc1ccccn1)C(=O)NCC1OCCN1S(=O)(=O)c1ccc(Br)cc1 (stereo not drawn)	Gal4-VP16 FLuc 25µM, ELG1 repair inh inconclusive
C/C(=N\NC(=O)c1c(C)nc2ccccn12)c1ccc(N2CCOCC2)cc1	none
COCCCNC(=O)c1cc2c(-c3cccc(OC)c3)nn(C)c2s1	ELG1 repair inh 11.6µM
Cc1cc(=O)[nH]c2nnc(-c3ccc(Br)cc3)n12	BRCA1 expr up 4µM, Giardia killer inconclusive, ELG1 repair inh inconclusive
